MBNL1-CUG inh: qHTS Assay for Inhibitors of MBNL1-poly(CUG) RNA binding; Muscleblind-like protein 1 (Homo sapiens), Q9NR56; TR-FRET MBNL1-His/biotin-(CUG)12 binding, 665/545 ratio; Potency, µM (doses to about 57.5 µM), actives largely listed as inhibitors; actives 0.036% (n = 280,000); active means well fitted inhibition curve with a large enough effect in the signal ratio, with a control signal flat, not every such curve was filed as active; inconclusive means small, poorly fitted or top-dose-only effect, or effect the other way, or a change in a side signal; inactive means no such curve, though single readings can be large or run the other way; the % refers to the signal ratio
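TR-FRET between His-tagged MBNL1 and biotin-(CUG)12 RNA, detected with Tb anti-His antibody (0.055 ng/ul) and streptavidin-XL665 (5 nM), 60 min at room temperature. Compounds titrated 92 nM to 58 uM; 665/545 nm ratio normalized to buffer and complex controls.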
Menin MLL FP TR: qHTS Assay for Inhibitors Targeting the Menin-MLL Interaction in MLL Related Leukemias: Competition With Texas Red Labeled MLL-derived Mutant Peptide; Menin + Texas Red MLL mutant peptide, fluorescence polarization; Potency, µM (titrated, usually from 61.6 µM), usual class: inhibitors; actives 0.23% (n = 270,000); active means well fitted inhibition curve with a large enough effect in the polarisation, with a control signal flat, not every such curve was filed as active; inconclusive means small, poorly fitted or top-dose-only effect, or effect the other way, or a change in a side signal; inactive means no such curve, though single readings can be large or run the other way; the % refers to the polarisation
MLL CXXC-DNA inh: qHTS Fluorescence Polarization Assay for Inhibitors of MLL CXXC domain - DNA interaction | Histone-lysine N-methyltransferase 2A (Homo sapiens), Q03164 | MLL-CXXC / FITC-HOXA9 DNA fluorescence polarization | Potency, µM (titrated, usually from 115 µM), hits mostly inhibitors | actives 0.037% (n = 290,000) | AID 2662, 2010; active means well fitted inhibition curve with a large enough effect in the polarisation, with a control signal flat, not every such curve was filed as active; inconclusive means small, poorly fitted or top-dose-only effect, or effect the other way, or a change in a side signal; inactive means no such curve, though single readings can be large or run the other way; the % refers to the polarisation
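Steps: dispense CXXC domain solution (7 uM) → pin compounds or unlabeled HOX-A9 DNA control → 5 min ambient → add FLSN-HOX-A9 solution (50 nM) → spin → 30 min ambient → fluorescence polarization. Tris pH 7.5/NaCl/DTT/BSA buffer.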
Menin MLL FP FL: qHTS Assay for Inhibitors Targeting the Menin-MLL Interaction in MLL Related Leukemias: Competition With Fluorescein Labeled MLL-derived Peptide; 290,000 tested, under 10 active; Fluorescence polarization, fluorescein-MLL peptide displacement from menin; AID 1766, 2009; FP activity change, % at 61.4 µM; active means well fitted curve in the direction sought with a large enough effect in the polarisation, not every such curve was filed as active; inconclusive means small, poorly fitted or top-dose-only effect, or effect the other way, or a change in a side signal; inactive means no such curve, though single readings can be large or run the other way; the % refers to the polarisation
MLL CXXC Fl: qHTS Fluorescence Polarization (FP) Assay for Inhibitors of MLL CXXC domain - DNA interaction: Fluorescein FP; shares compounds with MLL CXXC-DNA inh; MLL CXXC-DNA binding, fluorescein FP; Potency, µM (highest dose often 345 µM), usual class: inhibitors; actives 70% (n = 200); AID 624160, 2012; further: nearly all actives have a fitted effect of over 80% in size
MLL CXXC TxRed: qHTS Fluorescence Polarization (FP) Assay for Inhibitors of MLL CXXC domain - DNA interaction: Texas Red FP | shares compounds with MLL CXXC-DNA inh | Potency, µM (titrated, usually from 345 µM), hits mostly inhibitors | actives 40% (n = 200) | MLL CXXC-DNA binding, Texas Red fluorescence polarization; further: nearly all actives have a fitted effect of over 75% in size
MLL CXXC TRF: qHTS Fluorescence Polarization (FP) Assay for Inhibitors of MLL CXXC domain - DNA interaction: HTRF Assay. shares compounds with MLL CXXC-DNA inh. MLL CXXC-DNA binding, HTRF, biochemical. Potency, µM (doses to about 172 µM), most hits filed as inhibitors. actives 30% (n = 210); further: nearly all actives have a fitted effect of over 80% in size
MBNL1-CUG FRET: qHTS Assay for Inhibitors of MBNL1-poly(CUG) RNA binding: Initial hit validation from the primary screen; shares compounds with MBNL1-CUG inh; actives 50% (n = 140); Potency, µM (highest dose often 57.6 µM), most hits filed as inhibitors; TR-FRET MBNL1-His / biotin-(CUG)12 binding, 60 min
MBNL1-CUG Alpha: qHTS Assay for Inhibitors of MBNL1-poly(CUG) RNA binding: Initial hit validation in AlphaScreen assay for MBNL1-(CUG)12 binding. shares compounds with MBNL1-CUG inh. AlphaScreen MBNL1-His / biotin-(CUG)12 binding. Potency, µM (titrated, usually from 57.7 µM), usual class: inhibitors. actives 30% (n = 140)
MBNL1 HTRF CS: qHTS Assay for Inhibitors of MBNL1-poly(CUG) RNA binding: Counterscreen HTRF assay; shares compounds with MBNL1-CUG inh; Potency, µM (highest dose often 57.6 µM), usual class: inhibitors; actives 20% (n = 120); AID 651843, 2012; His-Menin/biotin-MLL peptide TR-FRET counterscreen
Large screens that a line does not name were inactive (follow-up assays come after a bar, where shown). The sample as a whole holds a higher share of hits than the screen did. Unless noted, the call rests on the fitted dose curve; in most records, active means well fitted curve in the direction sought with a large enough effect; inconclusive means small, poorly fitted or top-dose-only effect, or another doubt; inactive means no such curve, though single readings can be large; an effect the other way counts as inactive or inconclusive.

CCn1nc(-c2ccccc2)nc2c(=O)n(C)c(=O)nc1-2	MBNL1-CUG inh inconclusive, MLL CXXC-DNA inh inconclusive, Menin MLL FP FL inconclusive | MBNL1-CUG FRET 0.52µM | MBNL1-CUG Alpha 0.26µM | MBNL1 HTRF CS inactive
CN1[C@H]2CC(OC(=O)[C@H](CO)c3ccccc3)C[C@H]1[C@H]1O[C@H]12 (stereo partly specified)	none (no result: MBNL1-CUG inh)
CCOC(=O)N1CCC(NC(=O)CCc2nc(C3=CCN(C)CC3)no2)CC1	MBNL1-CUG inh 10µM | MBNL1-CUG FRET 8.2µM | MBNL1-CUG Alpha 3.7µM | MBNL1 HTRF CS inconclusive
Cc1nnc2n1-c1ccc(Cl)cc1C(c1ccccc1Cl)=NC2	none (no result: MBNL1-CUG inh)
Oc1ccc2c3c1O[C@H]1c4[nH]c5c(c4C[C@@]4(O)[C@@H](C2)N(CC2CC2)CC[C@]314)C[C@@]1(O)[C@H]2Cc3ccc(O)c4c3[C@@]1(CCN2CC1CC1)[C@H]5O4	Menin MLL FP TR inconclusive (no result: MBNL1-CUG inh) | MBNL1-CUG FRET 16µM | MBNL1-CUG Alpha 11µM
CN1C(=O)C(c2ccc([N+](=O)[O-])cc2[N+](=O)[O-])C(=O)N(C)C1=O	MBNL1-CUG inh inconclusive, MLL CXXC-DNA inh 40µM | MLL CXXC Fl inconclusive | MLL CXXC TxRed inconclusive | MLL CXXC TRF inactive
COc1cccc([C@@]2(O)CCCCC2CN(C)C)c1 (stereo partly specified)	Menin MLL FP FL inconclusive (no result: MBNL1-CUG inh, MLL CXXC-DNA inh)
Oc1ccc2c3c1O[C@H]1c4[nH]c5ccccc5c4C[C@]4(O)[C@H](C2)N(CC2CC2)CC[C@@]314	none (no result: MBNL1-CUG inh, MLL CXXC-DNA inh)
Cc1cc(/C=C2\C(=O)NC(=O)N(Cc3ccco3)C2=O)c(C)n1-c1ccc(C(=O)O)cc1	MLL CXXC-DNA inh 28µM (no result: Menin MLL FP TR) | MLL CXXC Fl 1.4µM | MLL CXXC TxRed 142µM | MLL CXXC TRF inactive
O=C1c2ccccc2C(=O)C1C(=O)C(c1ccccc1)c1ccccc1	Menin MLL FP TR inconclusive (no result: MBNL1-CUG inh) | MBNL1-CUG FRET inconclusive | MBNL1-CUG Alpha inconclusive | MBNL1 HTRF CS inactive
Clc1ccc2c(c1)C(c1ccccc1Cl)=NCc1nnc(Br)n1-2	MBNL1-CUG inh 25µM | MBNL1-CUG FRET inactive | MBNL1-CUG Alpha inactive | MBNL1 HTRF CS inactive
O=[N+]([O-])c1ccc(O)c([N+](=O)[O-])c1	none (no result: MBNL1-CUG inh, MLL CXXC-DNA inh)
NC1CCCC[C@@H]1N (stereo partly specified)	none (no result: MBNL1-CUG inh, MLL CXXC-DNA inh)
O=C1NC(=O)C(=Cc2cn(CCOc3ccc4c(c3)OCO4)c3ccccc23)C(=O)N1	MLL CXXC-DNA inh 35µM, Menin MLL FP FL inconclusive | MLL CXXC Fl 159µM | MLL CXXC TxRed inconclusive | MLL CXXC TRF inactive
O=C1C=CC(=O)C(Cl)=C1	Menin MLL FP TR inconclusive (no result: MBNL1-CUG inh, MLL CXXC-DNA inh)
